Data from PubChem BioAssay AID1159580 (chemical genetic matrix, 2015).
Hit rate of the full screen: of about 5,500 compounds, about 2,000 (36%) were called active. About 18% were inconclusive and are not listed. Cut-off read from the data, not from the text of the source: active = normalized growth mostly below about 0.91 (no sharp cut-off); inconclusive = no clear call, values can overlap the other calls; inactive = mostly above about 0.92. The list shows a part of the results.

Test: chemical genetic growth profiling, strain panel (AID 1159580);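 note: tested at 20 µM; growth read once vehicle control cultures reached saturation at 30 °C; 1 = growth at the plate median or of vehicle wells; lower values mean less growth of the strain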
Conditions: S. cerevisiae deletion strains, growth OD

Measured: normalized growth

COc1cc(NS(C)(=O)=O)ccc1Cc1c2ccccc2nc2ccccc12
active: locus YAL021C, strain ccr4, hits give low values 0.785 | locus YBR009C, strain hhf1, hits give low values 0.828 | locus YCL016C, strain dcc1, hits give low values 0.476 | locus YCL061C, strain MRC1, hits give low values 0.867 | locus YDL005C, strain med2, hits give low values 0.681 | locus YDR069C, strain doa4, hits give low values 0.842 | locus YER016W, strain bim1, hits give low values 0.909 | locus YFR010W, strain ubp6, hits give low values 0.877 | locus YJL092W, strain hpr5, hits give low values 0.712 | locus YJL115W, strain asf1, hits give low values 0.341 | locus YLR027C, strain aat2, hits give low values 0.916 | locus YLR221C, strain rsa3, hits give low values 0.899 | locus YLR320W, strain mms22, hits give low values 0.208 | locus YNL322C, strain KRE1 (second series), hits give low values 0.822 | locus YOR080W, strain dia2, hits give low values 0.494 | locus YOR290C, strain snf2, hits give low values 0.823
inactive: locus YAL026C, strain drs2, hits give low values 1 | locus YAL030W, strain snc1, hits give low values 0.971 | locus YBL061C, strain skt5, hits give low values 1.01 | locus YBR023C, strain chs3, hits give low values 0.988 | locus YBR171W, strain sec66, hits give low values 1.02 | locus YBR231C, strain swc5, hits give low values 0.969 | locus YBR279W, strain paf1, hits give low values 0.988 | locus YCL011C, strain gbp2, hits give low values 0.939 | locus YCL069W, strain vba3, hits give low values 1 | locus YCR088W, strain abp1, hits give low values 0.986 | locus YDL040C, strain nat1, hits give low values 0.994 | locus YDR001C, strain nth1, hits give low values 0.999 | locus YDR137W, strain rgp1, hits give low values 1.1 | locus YDR159W, strain sac3, hits give low values 0.947 | locus YDR195W, strain ref2 1.05 | locus YDR297W, strain sur2, hits give low values 0.96 | locus YDR334W, strain swr1, hits give low values 1.01 | locus YDR335W, strain msn5, hits give low values 0.993 | locus YDR392W, strain spt3, hits give low values 0.795 | locus YEL003W, strain gim4, hits give low values 0.966 | locus YEL037C, strain rad23, hits give low values 0.979 | locus YEL061C, strain CIN8 (second series), hits give low values 0.982 | locus YER015W, strain faa2, hits give low values 0.986 | locus YER111C, strain swi4, hits give low values 1.01 | locus YER155C, strain BEM2 (second series), hits give low values 0.885 | locus YGL167C, strain pmr1, hits give low values 1 | locus YGL173C, strain kem1, hits give low values 0.991 | locus YGL227W, strain vid30, hits give low values 0.994 | locus YGL240W, strain doc1, hits give low values 0.892 | locus YGL253W, strain hxk2, hits give low values 0.996 | locus YHR013C, strain ard1, hits give low values 0.874 | locus YHR027C, strain rpn1, hits give low values 0.978 | locus YHR030C, strain SLT2, hits give low values 0.974 | locus YHR079C, strain IRE1, hits give low values 0.946 | locus YHR142W, strain chs7, hits give low values 0.964 | locus YJL095W, strain BCK1 (second series), hits give low values 0.986 | locus YJL095W, strain BCK1, hits give low values 1 | locus YJL129C, strain trk1, hits give low values 0.933 | locus YJL154C, strain vps35, hits give low values 0.998 | locus YJL164C, strain tpk1, hits give low values 0.918 | locus YJL166W, strain qcr8, hits give low values 0.945 | locus YJR066W, strain TOR1, hits give low values 0.919 | locus YKL160W, strain elf1, hits give low values 0.985 | locus YKR026C, strain gcn3, hits give low values 0.998 | locus YKR091W, strain srl3, hits give low values 1 | locus YLL001W, strain dnm1, hits give low values 0.936 | locus YLL026W, hits give low values 0.977 | locus YLL041C, strain sdh2, hits give low values 0.99 | locus YLR113W, strain HOG1, hits give low values 0.971 | locus YLR258W, strain gsy2, hits give low values 0.969 | locus YLR262C, strain YPT6 (second series), hits give low values 1 | locus YLR342W, strain FKS1, hits give low values 0.927 | locus YLR357W, strain rsc2, hits give low values 0.987 | locus YLR370C, strain arc18, hits give low values 0.923 | locus YLR384C, strain iki3, hits give low values 0.994 | locus YML120C, strain ndi1, hits give low values 0.956 | locus YMR058W, strain fet3, hits give low values 0.949 | locus YMR125W, strain sto1, hits give low values 0.98 | locus YMR129W, hits give low values 0.984 | locus YMR205C, strain PFK2, hits give low values 0.947 | locus YMR231W, strain pep5, hits give low values 1 | locus YNL071W, strain lat1, hits give low values 0.987 | locus YNL183C, strain NPR1, hits give low values 0.952 | locus YNL209W, strain ssb2, hits give low values 0.986 | locus YNL248C, strain rpa49, hits give low values 0.945 | locus YNR049C, strain mso1, hits give low values 0.989 | locus YOR001W, strain rrp6, hits give low values 0.915 | locus YOR070C, strain gyp1, hits give low values 0.984 | locus YOR083W, strain WHI5, hits give low values 0.934 | locus YOR106W, strain vam3, hits give low values 0.926 | locus YOR231W, strain MKK1, hits give low values 1.01 | locus YOR265W, strain rbl2, hits give low values 0.985 | locus YOR270C, strain vph1, hits give low values 0.935 | locus YPL051W, strain arl3, hits give low values 0.992 | locus YPL078C, strain atp4, hits give low values 1.02 | locus YPL106C, strain sse1, hits give low values 1.02 | locus YPL240C, strain hsp82, hits give low values 0.991 | locus YPL256C, strain CLN2, hits give low values 0.944
